Screening results: PubChem, National Center for Advancing Translational Sciences (NCATS)
Shown are actives, neighbours in structure and some others; about 19% of the full set was active somewhere.
HT1080 IDH1KD tx = HT-1080 IDH1 knockdown cell toxicity (counter line); AID 686971; hit rate 2% among 360,000; HT-1080 IDH1 knockdown viability, ATP luminescence, 48 h; Potency, µM (series often up to 46.1 µM), without a hit: at the highest dose activity, negative = toxicity, most hits filed as cytotoxic;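 note: potency is the fitted concentration of half-maximal effect; 0% = DMSO wells and -100% = cell-free medium wells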
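In this qHTS, HT-1080 cells depleted of IDH1 are exposed for 48 h at 37 °C to compound titrations. Toxicity is scored from CellTiter-Glo luminescence, with DMSO as full viability and medium alone as none.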
TDP1 cell noCPT = qHTS for Inhibitors of human tyrosyl-DNA phosphodiesterase 1 (TDP1): qHTS in cells in absence of CPT | Potency, µM (doses to about 46.2 µM), inactives show top-dose activity change, negative = growth inhibition, usual class: inhibitors | DT40 Tdp1-/- hTDP1 cells, no CPT, ATP luminescence, 48 h | hit rate 15% among 420,000; note: potency is the fitted concentration of half-maximal effect; nearly all actives have a fitted effect of over 55% in size
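Seeded 400 DT40-hTDP1 cells/well (vehicle DMSO, no 20 nM CPT); pinned compounds; ≥48 hr at 37 °C; CellTiter-Glo luminescence as viability measure.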
HT1080NT lethal = kills 2HG-producing HT-1080-NT fibrosarcoma cells; hit rate 1.6% among 360,000; Potency, µM (series often up to 46.1 µM), inactives show at the highest dose activity, negative = less viability, actives largely listed as cytotoxic; HT-1080-NT fibrosarcoma viability, CellTiter-Glo ATP luminescence, 48 h; AID 686970;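 note: NT is the 2HG producing partner of a matched IDH1 knockdown line; potency is the fitted concentration of half-maximal effect; 0% = DMSO-treated cells and -100% = media-only wells without cells; nearly all actives have a fitted effect of over 55% in size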
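HT-1080-NT fibrosarcoma cells (2HG-overproducing), 750 cells/well in RPMI with 5% FBS, dosed after 2 h and incubated 48 h at 37C. CellTiter-Glo luminescence normalized to DMSO and no-cell wells; concentration-response curves fitted and classed.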
DT40 TDP1 CPT = DT40-hTDP1 cell growth loss with CPT; chicken DT40 Tdp1-/-;hTDP1 cells + 20 nM CPT, ATP luminescence, 48 h; Potency, µM (doses to about 46.2 µM), for the others: top-dose activity change, negative = growth inhibition, usual class: inhibitors; hit rate 12% among 420,000; AID 686979; note: potency is the fitted concentration of half-maximal effect; nearly all actives have a fitted effect of over 55% in size
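Cell growth measured by CellTiter-Glo luminescence after a minimum 48 h, 37 C compound exposure with 20 nM CPT in Tdp1-knockout DT40 cells stably expressing hTDP1, seeded 400/well; qHTS titration format.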
IL-1B inflam inh = inhibitors of inflammasome signaling (IL-1 beta secretion); activity change, % at 57.5 µM; hit rate 4.7% among 360,000; THP-1 LPS/ATP IL-1B secretion, AlphaLISA, 16 h; hits give low values; in the data active = activity change below about -50%; inconclusive = mostly about -30% to -49%
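THP-1 cells pretreated 1 hr with compounds (up to 57.5 uM final), then stimulated with LPS (250 ng/mL final) plus ATP (1.25 mM final); secreted IL-1B measured by AlphaLISA after 16 hr, decreased signal indicating inhibition.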
Starred values were filed as active, the others as inactive; ? = inconclusive; / = no result given; ! = not confirmed by another sample; [ ] = another dose, or the depositor's remark. Unless noted, calls come from the whole dose curve; as a rule, active = well fitted curve in the direction sought with a large enough effect; inconclusive = small, poorly fitted or top-dose-only effect, or another doubt; inactive = no such curve, though single readings can be large; an effect the other way counts as inactive or inconclusive. Unless noted, % is set by controls: 0 for no effect and ±100 for the full control effect.

SMILES	HT1080 IDH1KD tx	TDP1 cell noCPT	HT1080NT lethal	DT40 TDP1 CPT	IL-1B inflam inh
Cc1ccc(C(=O)NCC(c2ccco2)N2CCc3ccccc3C2)cc1C (centres undefined)	0%	21µM*	4%	18µM*	0
O=C(N/N=C/c1ccc(O)cc1)Nc1cccc2nsnc12	?	21µM*	?	-12%	-98*
CCC1CCCCN1C(=O)c1ccc(OC2CCN(C(=O)CCOC)CC2)cc1 (centres undefined)	8%	-3%	3%	-17%	19
CCOc1cccc(-c2c(C(=O)N/N=C/c3cccs3)nnn2-c2nonc2N)c1	2%	7%	-2%	-17%	-6
CN(C)C1(CNC(=O)C2CCN(S(=O)(=O)c3c(Cl)cccc3Cl)CC2)CCCCC1	-12%	-24%	-17%	1%	-9
COc1cccc(/C=C/C(=O)Nc2ccc3nc(N4CCN(C)CC4)cc(C)c3c2)c1OC	/	5.2µM*	/	6.5µM*	/
COc1ccc(/C=N/n2cncn2)cc1Cn1nc(C)c([N+](=O)[O-])c1C	-19%	8%	-22%	2%	34
OC[C@H]1O[C@@H](c2nc(-c3ccccc3Br)no2)[C@H](O)[C@@H](O)[C@H]1O	14%	2%	25%	-10%	20
COc1ccc(C)cc1NC(=O)C(=O)NCC(c1cccnc1)N1CCc2ccccc21 (centres undefined)	/	15µM*	/	?	/
CC1Cc2cc(-c3csc(NC(=O)Cc4ccccc4)n3)ccc2N1S(C)(=O)=O (centres undefined)	?	10µM*	?	16µM*	-84*
Cc1ccc(OCCC(=O)Nc2ccc(C)c(S(=O)(=O)N3CCOCC3)c2)cc1	-1%	?	0%	?	-6
CCOc1ccccc1CNC(=O)c1ccc(NC(=O)C2=CSCCO2)cc1	1%	23µM*	0%	?	-6
COc1ccc(/C=C2\CC/C(=C\c3ccc(OC)cc3OC)C2=O)c(OC)c1	11%	?	-1%	?	9
COCCCNCC1C(Oc2ccc(Cl)cc2)C(=O)N1c1ccccc1C (centres undefined)	-12%	16µM*	-29%	?	-76*
N#C/C(=C\c1ccc(O)c(Br)c1)C(=O)NCc1ccccc1	-29%	-18%	-23%	-19%	28
Clc1ccc(-c2nnc(-c3ccc4ccccc4c3)o2)cc1	15%	-11%	9%	-18%	-17
CCCc1noc2c1/C(=N\O)CC(c1ccccc1)C2 (centres undefined)	-8%	?	-8%	-20%	-5
COc1cc(NC(=O)c2ccco2)c(OC)cc1NC(=O)c1cc(OC)c(OC)c(OC)c1	-1%	21µM*	5%	?	-5
Cc1cccc2nc(-c3cccnc3)c(NCCC(C)C)n12	?	16µM*	?	9.2µM*	-82*
C=CCn1c2ccccc2c(=O)c2cc(C#Cc3ccccn3)ccc21	-7%	18µM*	-23%	26µM*	?
Cc1cc(NC(=O)c2cccnc2Cl)ccc1NC(=O)c1cc2ccccc2o1	-15%	10µM*	-18%	9.2µM*	-7
COc1cc(C)c(CN2CCC3(CCC(CNC(=O)c4ccnn4C)O3)CC2)cc1C (centres undefined)	/	-28%	/	16µM*	/
CCCCc1c(-c2ccccc2OC)ncn1Cc1ccc(Cl)cc1	18µM*	12µM*	?	13µM*	?
CCc1ccccc1NC(=O)COc1ccc2c(c1)OCO2	7%	-27%	14%	-2%	33
Cc1oc(-c2cccc(Cl)c2)nc1CSCC(=O)O	0%	29µM*!	-1%	16µM*!	14
SMILES	HT1080 IDH1KD tx	TDP1 cell noCPT	HT1080NT lethal	DT40 TDP1 CPT	IL-1B inflam inh
CCOC(=O)C1=C(N)n2c(s/c(=C\c3ccco3)c2=O)=C(C(=O)OC(C)C)C1c1ccco1 (centres undefined)	-9%	21µM*	13%	?	-8
Cc1noc2ncnc(N3CCCC(C(=O)NCCC(C)C)C3)c12 (centres undefined)	/	7.3µM*	/	8.2µM*	/
COc1ccc(OC)c(NC(=O)CCCCCn2nnc3ccccc3c2=O)c1	0%	?	-1%	?	10
COCCCNC(=S)NCCNc1nc2cc(C)cc(C)c2cc1C#N	-14%	?	-16%	?	?
CC(=O)/C=C1/SC(CC(=O)O)C(=O)N1c1ccccc1 (centres undefined)	0%	2%	4%	5%	17
Cc1cc(-c2ccc(S(=O)(=O)N3CCN(c4cccc(C)c4C)CC3)s2)on1	7%	?	-1%	?	45
Cc1noc2ncnc(N3CCCC3)c12	-1%	1%	-4%	-21%	0
CC(C)(C)OC(=O)NCCCCCNC(=O)c1ncn2c1c(=O)[nH]c1ccccc12	12%	21µM*	-6%	?	-21
COc1ccc(C(C#N)CC(=O)c2ccc(OC)c(OCc3ccccc3)c2)cc1OC (centres undefined)	0%	21µM*	9%	15µM*	-30
CCOC(=O)C1CCCN(C(=O)c2ccc(OC)cc2)CC1 (centres undefined)	?	0%	25%	-20%	-12
COc1cccc(NC(=O)c2ccc3c(c2)CCN3S(C)(=O)=O)c1	1%	?	-7%	?	?
Cn1c(NCCCO)nc2c1c(=O)n(Cc1cccc(F)c1)c(=O)n2C	/	-21%	/	-12%	/
CCOc1ccc(OCCNC(=O)c2cc(C3CC3)nc3c2cnn3C(C)C)cc1	-24%	5.2µM*	-6%	16µM*	?
COc1cc2c3c(n(C)c(=O)c2cc1OC)-c1cc2c(cc1C3=O)OCO2	-2%	?	9%	?	10
CC(Nc1c([N+](=O)[O-])c(=O)oc2ccccc12)C(Cl)c1ccccc1 (centres undefined)	?	23µM*	?	?	-67*
Clc1cccc(COn2c(-c3ccc(Cl)cc3Cl)nc3ncccc32)c1	?	21µM*	-23%	?	6
COc1cc(/C=N/NC(=O)c2cccc([N+](=O)[O-])c2)ccc1O	-3%	5%	12%	1%	10
CCOCCCNC(=O)c1cc2c(=O)n3cccc(C)c3nc2n1C	?	0.82µM*	?	0.58µM*	11
Cc1ccc(/C=N/NS(=O)(=O)c2ccc([N+](=O)[O-])cc2)o1	0%	-28%	-3%	-5%	101
COc1ccc(N2CCC(CNC(=O)Nc3ccc(C)c(C)c3)C2)cc1 (centres undefined)	-5%	?	-3%	-23%	-10
C/C(N)=C(/C#N)C(=O)CSc1nc2ccccc2[nH]1	5%	?	5%	?	4
